HPGD block: blocks human HPGD enzyme activity | P15428 | Potency, µM, for inactives: top-dose activity change, negative = inhibition, most hits filed as inhibitors | hit rate 4.3% among 150,000 | AID 894 | purified HPGD, NADH fluorescence kinetic, PGE2 substrate; note: potency is the fitted concentration of half-maximal effect
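NADH formation kinetics: reaction with 30 uM PGE2 and 1 mM NAD+ (final), 20 nM enzyme, Tris-HCl pH 8 with Tween 20, after 15 min compound preincubation at room temperature. Fluorescence change, last versus first of five reads.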
ALOX12 inhib: 12-hLO (ALOX12) enzyme inhibition | Potency, µM (top dose mostly 57.1 µM), without a hit: top-dose activity change, negative = inhibition, hits mostly inhibitors | P18054 | purified 12-hLO, xylenol orange hydroperoxide absorbance | hit rate 0.12% among 150,000; active = well fitted curve in the direction sought with a large enough effect; inconclusive = small, poorly fitted or top-dose-only effect, or another doubt; inactive = no such curve, though single readings can be large; an effect the other way counts as inactive or inconclusive; note: potency is the fitted concentration of half-maximal effect; nearly all actives have a fitted effect of over 55% in size
Target sequence (P18054 whole entry, looked up): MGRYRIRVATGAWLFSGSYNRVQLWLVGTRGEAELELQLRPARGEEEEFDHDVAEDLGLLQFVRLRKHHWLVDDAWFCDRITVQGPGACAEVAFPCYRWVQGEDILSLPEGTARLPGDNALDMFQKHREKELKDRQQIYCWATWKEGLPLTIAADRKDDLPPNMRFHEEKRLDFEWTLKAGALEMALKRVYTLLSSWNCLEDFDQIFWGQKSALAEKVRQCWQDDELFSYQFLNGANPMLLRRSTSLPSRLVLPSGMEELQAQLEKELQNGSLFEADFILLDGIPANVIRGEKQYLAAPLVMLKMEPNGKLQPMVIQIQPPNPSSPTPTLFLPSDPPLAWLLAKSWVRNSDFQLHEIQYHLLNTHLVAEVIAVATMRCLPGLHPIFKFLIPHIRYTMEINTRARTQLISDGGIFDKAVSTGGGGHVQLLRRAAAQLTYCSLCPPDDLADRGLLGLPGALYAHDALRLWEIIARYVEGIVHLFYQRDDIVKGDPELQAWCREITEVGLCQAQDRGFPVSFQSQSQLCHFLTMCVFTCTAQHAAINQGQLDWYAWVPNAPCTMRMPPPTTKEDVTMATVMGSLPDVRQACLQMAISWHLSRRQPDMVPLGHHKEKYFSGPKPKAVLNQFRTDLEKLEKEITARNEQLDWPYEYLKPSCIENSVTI
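Lipoxygenase turnover measured by absorbance at 573 and 405 nm after Fe-XO development. Human 12hLO 150 nM, arachidonate 40 uM, pH 7.0 Hepes buffer with detergent; 15 min compound preincubation, 30 min reaction.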
IMPase inh: membrane-permeable compound that blocks inositol monophosphatase. CHO-M1 cells, IP1 accumulation, HTRF TR-FRET ratio. inhibition (IP1 accumulation), % at 46.1 µM. 120,000 tested, under 10 active. AID 901; active = well fitted curve in the direction sought with a large enough effect in the signal ratio, not every such curve was filed as active; inconclusive = small, poorly fitted or top-dose-only effect, or a change in a side signal; inactive = no such curve, though single readings can be large or run the other way; the % refers to the signal ratio;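 note: cells stimulated with carbachol in lithium chloride buffer; plate controls were DMSO basal wells for no effect and reference inhibitor wells for full effect; higher means more IMPase inhibition seen as more IP1 and lower FRET ratio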
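Cellular IMPase inhibition is scored as a rise in cytosolic IP1, detected by competitive TR-FRET between d2-labelled IP1 and a europium anti-IP1 antibody. M1-expressing CHO cells were stimulated with carbachol for 30 min at 37C, with lithium (50 mM LiCl) present in the buffer.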
PNC assembly inh: blocks assembly of the perinucleolar compartment | PC3M PTB-GFP, PNC prevalence imaging, 16 h; hits give low values | activity change (PNC), negative = inhibition, % at 10 µM | hit rate 3.1% among 140,000;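 active = readout at or below -70, meaning at least 70% loss of cells showing the perinucleolar compartment, a nuclear body marking cancer cells; inconclusive = readout between -30 and a set limit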;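 note: plate controls were DMSO wells for no effect and camptothecin positive control wells for full effect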
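Read-out is percentage of cells bearing a perinucleolar compartment, from automated 20x imaging of fixed, Hoechst-stained PC3M PTB-GFP cells. Cells were seeded 4 h, then exposed 16 h to compound (23 nl of library stock) in duplicate plates.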
IMPase Li inh: membrane-permeable IMPase blocker, potentiated with lithium; CHO-M1 cells, IP1 TR-FRET (IP-One), carbachol + lithium; Potency, µM (highest dose often 59.4 µM), inactives show top-dose activity, negative = IMPase inhibition, hits mostly inhibitors; hit rate 0.35% among 210,000; active = well fitted curve in the direction sought with a large enough effect; inconclusive = small, poorly fitted or top-dose-only effect, or another doubt; inactive = no such curve, though single readings can be large; an effect the other way counts as inactive or inconclusive;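 note: IP1 builds up when IMPase is blocked and the TR-FRET signal falls; potency is the fitted concentration of half-maximal effect; plate controls were basal vehicle for no effect and high inhibitor control for full effect; nearly all actives have a fitted effect of over 50% in size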
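Readout is a homogeneous TR-FRET IP1 immunoassay (Ex 320, Em 665 and 620), where raised cytosolic IP1 lowers signal. Cells were CHO-M1 treated 30 min at 37C with test compounds plus a little lithium; AC50 values came from Hill-equation fitting.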
ALDH1A1 block: inhibitors of human aldehyde dehydrogenase 1A1; AID 1030; hit rate 7.3% among 220,000; Purified ALDH1A1, NADH fluorescence, propionaldehyde substrate; Potency, µM (highest dose often 75.3 µM), for the others: at the highest dose activity, negative = inhibition, actives largely listed as inhibitors;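 note: potency is the fitted concentration of half-maximal effect; plate controls were no enzyme wells and a reference inhibitor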
An asterisk follows results filed as active; ! = not active in a repeat; [ ] = dose if it differs, or a comment. Sampled rows, rich in hits. Any-hit rate of the full collection: about 11%. Unless noted, calls come from the whole dose curve; as a rule, active = well fitted inhibition curve with a large enough effect (not every such curve was filed as active); inconclusive = small, poorly fitted or top-dose-only effect, or another doubt; inactive = no such curve, though single readings can be large or run the other way. Unless noted, % is set by controls: 0 for no effect and ±100 for the full control effect.

What do the screens show for `Cc1ccc(S(=O)(=O)CCSc2n[nH]c(=O)n2-c2ccccc2)cc1`?
ALDH1A1 block: 20µM*

How did Nc1nc(SCC(=O)N2CCCC2)[nH]c(=O)c1-c1ccccc1 do in these assays?
HPGD block: -7.9%; ALOX12 inhib: 4.7%; IMPase inh: 12.4; PNC assembly inh: -8.6; IMPase Li inh: 12.9%[38.3 µM]; ALDH1A1 block: -6.1%

How did Cc1c(N2C(=O)/C(=C\c3ccc(N(C)C)cc3)N(C)C2=S)c(=O)n(-c2ccccc2)n1C do in these assays?
HPGD block: -6.6%; ALOX12 inhib: -7.2%; IMPase inh: 13.7; PNC assembly inh: inconclusive; IMPase Li inh: 9.0%; ALDH1A1 block: 4.47µM*

How did Cc1ccc(C(C)C)c(OCCSc2nc3ccccc3n2CC(O)CO)c1 (configuration not stated) do in these assays?
IMPase inh: 7.7

How did COc1cc(C(c2c(C)[nH][nH]c2=O)c2c(C)[nH][nH]c2=O)ccc1OC(=O)c1cccc(C)c1 do in these assays?
IMPase inh: 3.8

What do the screens show for `O=C(CSc1nc2cc(Cl)ccc2s1)c1ccco1`?
HPGD block: 22.4µM*; ALOX12 inhib: -19.5%; IMPase inh: -1.0; PNC assembly inh: -6.5; IMPase Li inh: -6.2%[38.3 µM]; ALDH1A1 block: inconclusive

How did CCC1CCCCN1S(=O)(=O)c1ccc(NC(=O)c2cccs2)cc1 (configuration not stated) do in these assays?
HPGD block: -11.8%; ALOX12 inhib: -4.6%; IMPase inh: 19.3; PNC assembly inh: -100.0*; IMPase Li inh: 5.4%; ALDH1A1 block: 15.1%

How did Cc1ccc(-c2nnnn2-c2ccc(C)cc2)cc1 do in these assays?
IMPase Li inh: 3.4%; ALDH1A1 block: -8.2%

Results for O=c1[nH]n2c(=O)c3c([nH]c2c1N=Nc1cccc(C(F)(F)F)c1)CCCC3 ?
HPGD block: -26.6%; ALOX12 inhib: 2.1%; IMPase inh: -0.4[1.84 µM]; PNC assembly inh: -19.1; IMPase Li inh: 7.2%; ALDH1A1 block: 0.2%

Results for Cc1ccc(S(=O)(=O)COCCN2CCN(S(=O)(=O)c3ccc(C)cc3)CCC2=O)cc1 ?
HPGD block: -6.4%; ALOX12 inhib: -1.4%[0.00818 µM]; IMPase Li inh: 0.1%; ALDH1A1 block: 4.1%

How did C[C@H]1CC[C@H]2C(=O)N3[C@H](c4ccccc4Br)[C@@H](C)CC[C@H]3C(=O)N2[C@@H]1c1ccccc1Br do in these assays?
HPGD block: -7.0%; ALOX12 inhib: -5.9%; PNC assembly inh: 16.9; IMPase Li inh: 22.8%; ALDH1A1 block: inconclusive

Results for COc1ccc(-c2nc(SCC(=O)NC3CCCC3)c(-c3ccc(C)cc3)[nH]2)cc1OC ?
IMPase inh: 10.8

How did Cc1cc(-n2c(C)cc(C(=O)CCl)c2C)no1 do in these assays?
IMPase Li inh: 9.1%; ALDH1A1 block: 1µM*

What do the screens show for `Cc1nc2cnc(Oc3cccc(Cl)c3)nc2n(Cc2ccc(F)cc2)c1=O`?
IMPase Li inh: 17.3%; ALDH1A1 block: inconclusive

Results for CC[N+](C)(CC)CC(=O)Nc1c(C)cccc1C ?
HPGD block: -18.6%; ALOX12 inhib: -4.8%; IMPase inh: 8.8; IMPase Li inh: 19.0%; ALDH1A1 block: -3.9%

What do the screens show for `CCOC(=O)C1CCN(Cc2ccc(OC)cc2OC)CC1`?
HPGD block: -5.7%; ALOX12 inhib: -5.3%; IMPase inh: 12.7; PNC assembly inh: 172.2; IMPase Li inh: 35.9%[38.3 µM]; ALDH1A1 block: inconclusive

Results for N#Cc1c(N)nc(SCc2ccncc2)c(C#N)c1-c1cccs1 ?
HPGD block: inconclusive; ALOX12 inhib: -3.0%; IMPase inh: 0.5; PNC assembly inh: 50.1; IMPase Li inh: 34.3%[38.3 µM]; ALDH1A1 block: inconclusive

How did CO[C@H]1C[C@@H]2CC[C@@H](C)[C@@](O)(O2)C(=O)C(=O)N2CCCC[C@H]2C(=O)OC([C@H](C)C[C@@H]2CC[C@@H](O)[C@H](OC)C2)CC(=O)[C@H](C)/C=C(\C)[C@@H](O)[C@@H](OC)C(=O)[C@H](C)C[C@H](C)/C=C/C=C/C=C/1C (some centres not stated) do in these assays?
HPGD block: -9.7%; ALOX12 inhib: -3.2%[0.00818 µM]; IMPase Li inh: 10.9%; ALDH1A1 block: 17.8µM*!

Results for O=C1C=CC(O)(c2cc(=O)c3c(O)cc(O)cc3o2)C=C1 ?
HPGD block: -7.7%; ALOX12 inhib: -4.2%; PNC assembly inh: -118.9*; IMPase Li inh: 6.9%; ALDH1A1 block: -2.0%

What do the screens show for `C/C(CCc1oc2ccc(Br)cc2c1-c1ccc(C)o1)=N/O`?
HPGD block: 20µM*; ALOX12 inhib: -13.4%; PNC assembly inh: 55.5; IMPase Li inh: 21.4%; ALDH1A1 block: inconclusive

What do the screens show for `CC(CCc1ccccc1)NC(=O)CN1CCN(c2ccccc2)CC1` (configuration not stated)?
IMPase Li inh: 19.1%; ALDH1A1 block: 31.6µM*

What do the screens show for `Cc1ccc(N=Cc2sc(O)c3ccccc23)c(C)c1`?
HPGD block: -12.0%; ALOX12 inhib: -19.4%; IMPase inh: 2.9[1.84 µM]; PNC assembly inh: -15.3; IMPase Li inh: -2.7%[38.3 µM]; ALDH1A1 block: 12.6µM*

What do the screens show for `O=S(=O)(c1cccs1)N1CCN(CC(O)COC2CCCc3ccccc32)CC1` (configuration not stated)?
HPGD block: -15.9%; ALOX12 inhib: -4.0%; IMPase inh: -2.5; PNC assembly inh: 8.5; IMPase Li inh: 7.6%[38.3 µM]; ALDH1A1 block: inconclusive

How did O=C(c1ccc2c(=O)n(CC3CCCO3)c(=S)[nH]c2c1)N1CCN(c2ccccc2)CC1 (configuration not stated) do in these assays?
HPGD block: -12.4%; ALOX12 inhib: 2.9%; IMPase inh: -10.7; PNC assembly inh: -27.4; IMPase Li inh: -3.4%[38.3 µM]; ALDH1A1 block: inconclusive

Results for S=C(Nc1ccccn1)c1ccccn1 ?
HPGD block: 8.91µM*; ALOX12 inhib: -5.1%; IMPase inh: 5.3; PNC assembly inh: 26.0; IMPase Li inh: 15.9%[38.3 µM]; ALDH1A1 block: 3.55µM*

Results for Cc1nnc(NC(=O)c2ccc3c(c2)C(=O)N(CCC(C)C)C3=O)s1 ?
HPGD block: -5.7%; ALOX12 inhib: 1.0%; IMPase inh: -3.0; PNC assembly inh: -16.6; IMPase Li inh: -8.5%[38.3 µM]; ALDH1A1 block: inconclusive

What do the screens show for `Cc1nc2sc3c(c2c2nnc(SCC(=O)NCc4ccco4)n12)CCCC3`?
HPGD block: 28.2µM*; ALOX12 inhib: -1.6%; IMPase inh: 6.4; PNC assembly inh: 30.0; IMPase Li inh: 11.6%; ALDH1A1 block: 14.1µM*

How did O=C(O)c1cccc(Cn2c(Cl)c(/C=N/Nc3ccccc3)sc2=O)c1 do in these assays?
IMPase Li inh: 2.4%; ALDH1A1 block: 22.4µM*

Results for CCc1ccccc1-n1c(N)c(C(=O)OC)c2nc3ccccc3nc21 ?
IMPase inh: 1.0

How did O=C(NC(=S)Nc1ccccc1Cl)c1csnn1 do in these assays?
HPGD block: inconclusive; ALOX12 inhib: -20.3%; IMPase inh: -3.5; PNC assembly inh: -29.7; IMPase Li inh: 2.1%[38.3 µM]; ALDH1A1 block: 4.47µM*

Screening data from PubChem BioAssay.
